This is an account of results in PubChem BioAssay (NCI).

Molecules are shown by their SMILES. Compounds without any hit were thinned out: in the full panel of roughly 83,000, 20% have a hit.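 Growth was measured after 48 h exposure to one concentration of compound in 96-well plates. Values under 10 count as active.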 Unmarked numbers belong to inactive results. Activity calls are given as the source filed them.

The assay relates to HCC-2998 colon. The assay is described as follows: NCI-60 one-dose screen, 48 h (100 = growth as untreated, 0 = no growth, -100 = all killed). To be noted: 10 µM unless noted. On the procedure: Growth inhibition of the HCC-2998 human tumor cell line is measured as a screen for anti-cancer activity. Cells are grown in 96 well plates and exposed to the test compound for 48 hours. Compounds are tested at a single concentration, which is 10^-5 M for most compounds. The reported endpoint is percent growth (GI% or GIPRCNT), where numbers from 0 - 100% represent growth inhibition, and numbers from -100% - 0 represent cell death. For example, a value of 40 represents 60% growth inhibition. A value of 0 means no net growth occurred over the course of the experiment. A value of -40 indicates 40% of cells at the beginning of the experiment died by the end of the experiment. A value of -100 means all cells are dead at the end of the experiment.
NCI-60 Human Tumor Cell Lines Screen was performed using the standard one-dose NCI protocol, which is described in more detail at https://dtp.cancer.gov/discovery_development/nci-60/default.htm.
Compounds with GIPRCNT values below 10 were considered active. Activity score was based on GIPRCNT using the following formula: […]
Score is 0 for GIPRCNT values of 100 or above, 50 for GIPRCNT values of 0, and 100 for GIPRCNT values of -100.
Regarding `COc1ccc(C2CC(c3cc(OC)c(OC)c(OC)c3)=NN2C(C)=O)cc1OCC(=O)Nc1nc2ccc(C(F)(F)F)cc2s1` (stereo not given), the growth was 92.3%. In the case of `Cc1cc(C)c(-c2cc(O)c(-c3c(C)cc(C)cc3C)cc2O)c(C)c1`, the growth was 45.8%. In the case of `COc1ccc(-c2cc(-c3ccc(OC)c(OC)c3)nc(SCCCCCC(=O)NO)n2)cc1` it was 86.7%. Regarding `C=C(C)[C@@H]1CC[C@]2(C)[C@H](C(=O)C=C3[C@@H]4C[C@](C)(C(=O)N5CCN(C)CC5)CC[C@]4(C)CC[C@]32C)[C@@]1(C)CCC#N`, the growth was -94% [100 µM] (active). On to `COc1ccc(C(=O)CCC(=O)O)cc1`, for which the growth was 102%.

Regarding `CCCCNC(=O)NS(=O)(=O)Cc1ccccc1`, the growth was 110%. Regarding `Nc1cc(NN=C(c2ccc(O)cc2)c2ccc(O)cc2)c([N+](=O)[O-])cc1[N+](=O)[O-]`, the growth is -97.6% (active). Regarding `O=C(Nc1ccc(C(=O)/C=C/c2ccc(N3CCOCC3)cc2)cc1)Nc1ccc([N+](=O)[O-])cc1`, the growth was 109%. On to `Cc1cc[n+](CCCCCCCCCC[n+]2ccc(C)cc2)cc1`, for which the growth was 92.8%. In the case of `OC(c1ccc(Cl)cc1)(c1ccc(Cl)cc1)C(O)(c1ccc(Cl)cc1)c1ccc(Cl)cc1` it was 48.6%.

Regarding `O=C(Nc1ccc(Oc2ccc(F)cc2)c(Cl)c1)c1cccnn1`, the growth is 89.1%. Turning to `Cc1cc(C)c(O)c(CNCCCCCCNCc2cc(C)cc(C)c2O)c1`, the growth was -84.3% (active).

For the compound `Cc1cccc(/C=C2\N=C(c3ccccc3)N(c3ccc(S(N)(=O)=O)cc3)C2=O)c1`, the growth is 99.8%. In the case of `CC(C)CCSC1=CC(=O)c2ccccc2C1=O` it was 100%; in that of `COc1cc2c(O)n(CCCN3CCOCC3)c3c4cnc5cccc(c(=O)c3c2cc1OC)c54`, 59.2%. Regarding `N#CCCc1c[nH]c2ccccc12`, the growth is 113%.

Take `CCn1cc(-c2ccnc(NCCNS(=O)(=O)c3ccc(Br)cc3)c2)c(-c2cccc(OC)c2)n1`: the growth is 111%. In the case of `FC(F)(F)c1ccc2c(c1)Sc1ccccc1N2` it was 102%; in that of `O=C(Nc1cccnc1)c1ccc2ccc3ccc(C(=O)Nc4cccnc4)nc3c2n1`, 3.41% (active). For the compound `C#CC(OC(=O)N(C)C)(c1ccccc1)c1ccc(F)cc1` (stereo not given), the growth was 86.3%. In the case of `CCN(CC)c1ccc2cc(NC(=O)OCCNC(=O)CCNC(=O)[C@H](CC(C)C)NC(=O)C(C)(C)NC(=O)C(C)(C)NC(=O)[C@H](CC(C)C)NC(=O)CCNC(=O)C(C)(C)NC(=O)[C@H](CC(C)C)NC(=O)CCNC(=O)[C@@](C)(CC)NC(=O)[C@H](C)NC(=O)CCNC(=O)C(C)(C)NC(=O)[C@H](C)NC(=O)[C@@H]3CCCN3C(=O)[C@@](C)(CC)NC(=O)[C@H](Cc3ccccc3)NC(=O)C3CCCN3C(=O)C(C)(C)NC(=O)C3CCCN3C(=O)C(C)(C)NC(C)=O)c(=O)oc2c1` (stereo not given in full), the growth was -94.2% (active). To `C[C@]12CCc3nc(Nc4ccccc4)sc3C1=CC[C@@H]1[C@@H]2CC[C@]2(C)/C(=N/NC(N)=S)CC[C@@H]12` belongs 84.9%. Regarding `Clc1ccc2nc(-c3ccc(-c4ccc(/C=N/NC5=NCCN5)cc4)s3)cn2c1`, the growth was 109%. `C[C@@H]1C[C@H]2C(=O)O[C@@H](C)[C@H](NC(=O)[C@H](Cc3cc(F)cc(F)c3)NC(=O)Nc3ccc(Cl)cc3F)C(=O)N3C[C@H](O)C[C@H]3C(=O)N3CCN(C)C[C@H]3C(=O)N[C@@H](C)C(=O)N2C1`: the growth was 32.8%. In the case of `CCOC(=O)/C(C#N)=C(\C)CCc1ccccc1` it was -6.07% (active). As for `Cc1ccc(S(=O)(=O)Oc2ccc([N+](=O)[O-])cc2[N+](=O)[O-])cc1`, the growth was 99.8%. In the case of `O=C1Nc2ccccc2/C1=C/C(=O)c1ccc(N2CCCCC2)cc1` it was 105%. With `O=c1cc(-c2ccccc2)oc2cc(OCc3cn(Cc4ccc(F)cc4)nn3)cc(O)c12`, the growth is 100% [100 µM]. To `Cn1cc(-c2noc(-c3cn(C)c4ncccc34)n2)c2cc(Cl)ccc21` belongs 99.8%; to `CC(C)C1=NOC(=O)C1=Cc1cn(-c2ccccc2)nc1-c1ccc(Cl)cc1`, 72.5%; to `CCN(CC)c1ccc(/C=C/C=C2\NC(=O)NC2=O)cc1`, 37.2%. To `Nc1nc(Cl)c2ncn(Cc3cc4c(cc3I)OCO4)c2n1` belongs 76.4%; to `c1nc(N2CCOCC2)c2[nH]ccc2n1`, 110%; to `COc1cc2c(=O)[nH]c3cc([N+](=O)[O-])ccc3c2cc1[N+](=O)[O-]`, 62.8%. In the case of `Oc1ccc(N=Nc2nccs2)c(O)c1` it was 73.4%.

For the compound `Cc1cc(C)c(S(=O)(=O)/N=c2/n(-c3ccccc3)nc3n2CCN3C2=NCCN2)c(C)c1`, the growth was 61.5%. To `C[C@H]1[C@H](C)CC[C@]2(C(=O)N3CCN(C)CC3)CC[C@]3(C)C(=CC[C@@H]4[C@@]5(C)C/C(=C/c6ccco6)C(=O)C(C)(C)[C@@H]5CC[C@]43C)[C@H]12` belongs 38.2% [100 µM]. As to `O=C(Nc1cccc2cccnc12)c1cc(C(=O)c2ccc(Cl)cc2)n2ccc(-c3ccncc3)cc12`, the growth was 113%.

As for `O=C1Nc2ccccc2/C1=C/C(=O)c1ccc(N2CCOCC2)cc1`, the growth is 101%.

For `CCN(CC)CCCOc1ccc2c(c1)O/C(=C\c1cccc(OC)c1)C2=O`, the growth is 86.7%.
